This is a sample that favours compounds with a hit; in the whole collection about 21% have one here.
ClpP mod – qHTS Assay for Activators of ClpP; ATP-dependent Clp protease proteolytic subunit (Bacillus subtilis (strain 168)), P80244; purified B. subtilis ClpP, FRET peptide cleavage, 20 min; Potency, µM (doses to about 57.5 µM), inactives show at the top dose activity change, negative = active; 340,000 tested, 1.9% active; AID 651965, 2013; active means well fitted falling curve with a large enough effect; inconclusive means small, poorly fitted or top-dose-only effect; inactive means no such curve, though single readings can be large or run the other way; further: potency means the concentration at half of the fitted maximal effect; the source files actives as falling curves though it sought activators and does not explain the sign; nearly all actives have a fitted effect of over 65% in size
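FRET quenching reversal measured ClpP activation: 10 microg/mL B. subtilis ClpP at pH 8 with the FRET-FV decapeptide, read at 430 nm after 320 nm excitation. The 20-min minus 0-min signal was scaled between DMSO/no-enzyme wells and ADEP (5.8 microM final).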
TDP1 cell CPT – DT40-hTDP1 cell growth loss with CPT; 420,000 tested, 12% active; Potency, µM (titrated, usually from 46.2 µM), for the others: top-dose activity change, negative = growth inhibition, most hits filed as inhibitors; AID 686979; chicken DT40 Tdp1-/-;hTDP1 cells + 20 nM CPT, ATP luminescence, 48 h; further: potency means the concentration at half of the fitted maximal effect; on the % scale 0 is the no-effect control and ±100 the full control effect; nearly all actives have a fitted effect of over 55% in size
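Chicken DT40 Tdp1-/- cells complemented with human TDP1, 400 cells/well, exposed to compounds plus 20 nM camptothecin for at least 48 h at 37 C; viability read as ATP content by CellTiter-Glo luminescence.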
IL-1B inflam inh – inhibitors of inflammasome signaling (IL-1 beta secretion); activity change, % at 57.5 µM; 360,000 tested, 4.7% active; AID 743279; THP-1 LPS/ATP IL-1B secretion, AlphaLISA, 16 h; active compounds read low; in the data active means activity change below about -50%; inconclusive means mostly about -30% to -49%; further: on the % scale 0 is the no-effect control and ±100 the full control effect
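THP-1 cells pretreated 1 hr with compounds (up to 57.5 uM final), then stimulated with LPS (250 ng/mL final) plus ATP (1.25 mM final); secreted IL-1B measured by AlphaLISA after 16 hr, decreased signal indicating inhibition.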
D3 ag – D3 dopamine receptor (human) agonism; 410,000 tested, 0.58% active; max activation, %; D3R DiscoveRx beta-arrestin cells, luminescence, 90 min; in the data active means max activation above about 30%; further: 0% is about no effect
Target sequence (P35462 whole entry, looked up): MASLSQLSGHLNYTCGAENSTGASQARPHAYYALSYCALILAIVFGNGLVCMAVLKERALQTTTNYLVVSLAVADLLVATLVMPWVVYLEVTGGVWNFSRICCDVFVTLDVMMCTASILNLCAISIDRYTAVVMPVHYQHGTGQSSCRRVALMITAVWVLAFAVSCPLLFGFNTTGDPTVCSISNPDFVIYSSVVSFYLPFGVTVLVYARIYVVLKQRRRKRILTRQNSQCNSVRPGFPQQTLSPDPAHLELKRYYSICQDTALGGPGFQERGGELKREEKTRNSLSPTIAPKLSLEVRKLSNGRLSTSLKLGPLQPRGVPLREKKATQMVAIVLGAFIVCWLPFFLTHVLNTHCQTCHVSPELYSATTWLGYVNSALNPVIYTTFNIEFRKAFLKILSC
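Agonist-mode cell screen: cells plated at 1500/well and incubated overnight at 37 °C, then exposed to library compounds for 90 min at 37 °C. Detection reagent was added for 30–60 min at room temperature, and luminescence was read.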
DT40 TDP1 no CPT – qHTS for Inhibitors of human tyrosyl-DNA phosphodiesterase 1 (TDP1): qHTS in cells in absence of CPT; 420,000 tested, 15% active; DT40 Tdp1-/- hTDP1 cells, no CPT, ATP luminescence, 48 h; AID 686978, 2013; Potency, µM (doses to about 46.2 µM), inactives show at the highest dose activity change, negative = growth inhibition, most hits filed as inhibitors; further: potency means the concentration at half of the fitted maximal effect; on the % scale 0 is the no-effect control and ±100 the full control effect; nearly all actives have a fitted effect of over 55% in size
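Luminescent ATP content (CellTiter-Glo) served as the growth readout. Knockout chicken DT40 cells expressing human TDP1 were exposed to compounds without camptothecin for a minimum 48 hr at 37 °C.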
DRD3 antagonist – D3 dopamine receptor (human) antagonism; P35462; D3R cells, DiscoveRx beta-arrestin luminescence, antagonist mode; active compounds read low; 360,000 tested, 2.5% active; max response, negative = inhibition, %; in the data active means max response below about -50%; inconclusive means no clear call, values can overlap the other calls; further: on the % scale 0 is the no-effect control and ±100 the full control effect
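Cells expressing the human receptor were seeded at 1500 cells/well, incubated overnight at 37 degrees C in 5% CO2, then exposed to library compounds with dopamine controls for 90 minutes at 37 degrees C before luminescent detection.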
* = called active by the depositor; i = inactive; ? = inconclusive; . = no result given; [ ] = dose if it differs, or a comment. Unless noted, the call rests on the fitted dose curve; in most records, active means well fitted inhibition curve with a large enough effect; inconclusive means small, poorly fitted or top-dose-only effect; inactive means flat fitted curve, though single readings scatter.

SMILES | ClpP mod | TDP1 cell CPT | IL-1B inflam inh | D3 ag | DT40 TDP1 no CPT | DRD3 antagonist
N#CC1=C2SCC(O)(c3ccccc3)N2C(=O)CC1c1cccs1 (centres undefined) | 0% | 1.2µM* | ? | -11 | 1µM* | 3
COc1ccc(OC)c(C(=O)c2coc3ccc(O)c(CN(C)C)c23)c1 | 0% | -26% | -1 | 5 | ? | -8
c1ccc2c(OCCCCN3CCCC3)cccc2c1 | -23% | ? | -2 | -1 | 26µM* | ?
Cc1nnc(NC(=O)C2CC(=O)N(c3ccc4c(c3)OCCO4)C2)s1 (centres undefined) | -1% | 0% | -6 | -3 | 21% | 17
O=C1Nc2cc(C(=O)NCCCN3CCCC3)ccc2S/C1=C\c1ccccc1 | 0% | ? | -9 | 0 | 18µM* | -18
O=S(=O)(NC1CC2CCC1C2)c1ccc(Br)cc1 (centres undefined) | 1% | -20% | 3 | -14 | -16% | 3
CCS(=O)(=O)Nc1cc(C(=O)N2CCC[C@H]2CO)c2c(c1)nc(-c1ccccc1)n2C | . | 13%[9.04 µM] | . | . | -5% | .
O=C(O)c1ccc(NC(=S)NC(=O)c2cccc(COc3ccccc3)c2)cc1 | 1% | -26% | -54* | 1 | 3% | -9
Cc1ccc(-c2nc(CCNC(=O)c3ccc(C)c(C)c3)cs2)cc1 | -27% | ? | . | 6 | 16µM* | .
O=C(CN1C(=O)C2(SCC(=O)N2c2ccc(F)c(F)c2)c2ccccc21)Nc1ccccc1F (centres undefined) | 0% | -12% | . | 6 | -20% | .
O=C(N/N=C/c1c(O)ccc2ccccc12)c1ccc(Br)o1 | -1% | 5.2µM* | 91 | 0 | 4.6µM* | -14
O=C1N(CN2CCC3(CC2)OCCO3)c2ccccc2C12OCCCO2 | -1% | -29% | 0 | 13 | -12% | -13
Cc1nc2ccccc2c(=O)n1NCc1cc(Br)cs1 | -9% | ? | 0 | 15 | 15µM* | 10
CC(C)CN(C)C(=O)CCc1nnc(Cc2cccc(C(F)(F)F)c2)o1 | . | 3% | 9 | -3 | 3% | -2
O=C(NCCS(=O)(=O)N1CCN(c2ccc(F)cc2)CC1)c1cccc(C(F)(F)F)c1 | 4% | ? | . | 6 | 18µM* | .
O=C(NCC1(N2CCCCC2)CCCCC1)C1CC(=O)N(c2ccc3c(c2)OCCO3)C1 (centres undefined) | 8.9µM* | 1% | -2 | 0 | 4% | 4
CCC(C)n1c(SCC(=O)NC2CCCC2)nc2ccccc2c1=O (centres undefined) | 1% | ? | -8 | 3 | ? | 11
CCOC(=O)c1ccccc1NC(=O)Nc1ccc(OC)c(OC)c1 | 0% | -24% | -67* | -6 | 7% | 12
CCn1nnc2c(N3CCCC3)ncnc21 | 0% | ? | . | . | ? | .
CC(C)CNc1nc(Oc2ccc(OCC(N)=O)nn2)nc(N2CCOCC2)n1 | 0% | -24% | . | 7 | -5% | .
COc1ccc(NC(=S)NCCc2ccccc2)c(OC)c1 | 0% | ? | -2 | 6 | ? | 4
O=[N+]([O-])c1cccc(-c2n[nH]c(=S)n2-c2ccc(Br)cc2)c1 | . | -18% | -5 | -16 | ? | -15
Oc1cccc(NC(=S)N=Nc2c(O)[nH]c3ccc(Br)cc23)c1 | . | ? | -5 | 6 | ? | -12
CSc1ccc(S(=O)(=O)NCCOc2ccccc2C)cc1 | 0% | 26µM* | -1 | -11 | ? | -9
CSc1ccccc1NC(=O)CSc1cccc[n+]1[O-] | -2% | 20% | 0 | -7 | -1% | -27
CCOCCCNC(=S)NCCCNc1nc2cc3c(cc2cc1C#N)OCO3 | 10µM* | -3% | 15 | -8 | -22% | ?

Screens as filed in PubChem BioAssay.
